Entries with a potency or affinity are not part of this list. Calls of active or inactive are those of the source. How the calls were made is not given here.
Experiment: HEK293 cell viability loss – plate reader, cherry-pick, cytotoxicity control, dose response (AID 651899);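 further: cells exposed to compound for 48 hours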
Conditions: series mostly up to 26 µM
For CC(=O)c1ccc(C(=O)NC2CCCN(Cc3ccccc3F)C2)s1 (stereo unspecified), the outcome was “inactive”. In the case of CO[C@H]1CN(C)C(=O)c2ccc(NC(C)=O)cc2OC[C@@H](C)N(C(=O)C2CCCCC2)C[C@H]1C, the outcome is reported as “inactive”. In the case of O=C(CN1C(=O)/C(=C/c2cccc(Br)c2)SC1=S)Nc1cccnc1, the outcome is reported as “inactive”. In the case of Cc1nc2sc(C(c3ccc(Cl)cc3)N3CCN(c4ccccc4F)CC3)c(O)n2n1 (stereo unspecified), the outcome is reported as “inactive”. For CCOC(=O)CNC(=O)c1sc2ncnc(N3CCc4ccccc4C3)c2c1C, the outcome was “inactive”. For O=C(CSc1nc2cc(C(=O)O)ccc2c(=O)n1-c1ccc(F)cc1)Nc1ccc(F)c(F)c1F, the outcome was “inactive”. With O=C(Nc1ncc2c(n1)CC(c1cccc(Cl)c1)CC2=O)c1ccco1 (stereo unspecified) the outcome was “inactive”. With CC1CN(C(=O)Nc2ccc3snnc3c2)c2ccccc21 (stereo unspecified) the outcome was “inactive”. In the case of CC(=O)c1ccc(C(=O)N2CCCC(C(=O)c3ccc(Cl)cc3)C2)s1 (stereo unspecified), the outcome is reported as “inactive”. For C[C@@H]1CN([C@H](C)CO)C(=O)Cc2cc(NC(=O)Cn3cnnn3)ccc2O[C@H]1CN(C)Cc1ccc2c(c1)OCO2, the outcome was “inactive”. With CCOC(=O)c1c(N)sc(C(N)=O)c1C the outcome was “inactive”. For COc1ccc(Cn2ccc(=O)c(Cc3c(Cl)cccc3Cl)c2C)cc1, the outcome was “inactive”. For O=C(C1CCOCC1)N1CC[C@@H]2[C@H]1c1cc(Br)ccc1N[C@@H]2CO, the outcome was “inactive”. For COc1ccc(-c2nc3cnccn3c2Nc2ccc3c(c2)OCO3)cc1, the outcome was “inactive”. With CC(=O)c1ccc(N2CCN(C(=O)c3ccc4nc[nH]c4c3)CC2)cc1 the outcome was “inactive”. With COc1ccc(NC(=O)c2cnc(C)cn2)cc1-n1cnnn1 the outcome was “inactive”. For C/C=C(/C)C(=O)OC(C)(C)[C@@H]1Cc2c(ccc3ccc(=O)oc23)O1, the outcome was “inactive”. In the case of CCOc1ccc(CCNC(=O)c2cnc(C)cn2)cc1OCC, the outcome is reported as “inactive”. With CC(=O)c1ccc(N2CCN(C(=O)Cc3ccccc3)CC2)c(F)c1 the outcome was “inactive”. In the case of Fc1ccc(-c2ccc3c(c2)C2CC3CCN2)cc1 (stereo unspecified), the outcome is reported as “inactive”. With CCNC(=O)[C@@H]1[C@@H](CO)[C@@H]2Cn3c(ccc(-c4cccnc4)c3=O)[C@@H]2N1Cc1ccc2c(c1)OCO2 the outcome was “inactive”. For CC(=O)c1ccc(NC(=O)COC(=O)Cc2ccsc2)cc1, the outcome was “inactive”. For CN1c2ccc(-c3cccc(F)c3)cc2[C@H]2[C@H](CCN2C(=O)c2ccncc2)[C@H]1CO, the outcome was “inactive”. For CCOc1ccc(-n2c(SCC(N)=O)nc3c(c2=O)SCC3)cc1, the outcome was “inactive”. With CC(=O)Nc1ccc2nc(-c3cccnc3)[nH]c2c1 the outcome was “inactive”. With O=C(Nc1cccc(F)c1)C1CCCN(c2cnccn2)C1 (stereo unspecified) the outcome was “inactive”. For O=C(C1CCOCC1)N1CC[C@@H]2[C@H](CO)Nc3ccc(Br)cc3[C@@H]21, the outcome was “inactive”. In the case of COCCNC(=O)C[C@@H]1CC[C@@H]2[C@H](COc3ccc(NC(=O)Nc4cccc(F)c4)cc3C(=O)N2C)O1, the outcome is reported as “inactive”. In the case of C[C@@H]1CN([C@@H](C)CO)C(=O)Cc2cc(NC(=O)Cn3cnnn3)ccc2O[C@H]1CN(C)Cc1ccc2c(c1)OCO2, the outcome is reported as “inactive”. For O=C(CSc1n[nH]c(-c2cccnc2)n1)Nc1ccnc2ccccc12, the outcome was “inactive”. In the case of Cc1ccc(-n2ncc3c2CC(C)(C)CC3NC(=O)CCc2cccnc2)cc1 (stereo unspecified), the outcome is reported as “inactive”. For Cc1nc(=O)c(-c2ccccc2)c(C)n1-c1ccc(Br)cc1, the outcome was “inactive”. In the case of C=C(C)CSc1nc(N)c2c3c(sc2n1)CCC3, the outcome is reported as “inactive”. For COC(=O)C1C(=O)C=C(Nc2ccc(F)cc2)CC1c1ccc(OC)cc1 (stereo unspecified), the outcome was “inactive”. With CN1c2ccc(-c3cccc(F)c3)cc2[C@H]2[C@H](CCN2C(=O)C2CC2)[C@H]1CO the outcome was “inactive”. In the case of O=C(CSc1nnc(-c2ccncc2)n1-c1ccc(Cl)cc1)NCc1cccs1, the outcome is reported as “inactive”.
